Values joined by “and” are separate entries in the source; they are usually repeats but may differ in a detail not shown here. Equal entries are not always repeated. Records with an inconclusive call do not appear. Where a structure was tested more than once in an assay, its records may differ in their call. Active and inactive are the calls of the source. Unless noted, no stated cut-off is given here; in the data, active means inhibition above about 80%; inactive means the rest.
Key:
[1] = SU-DIPG-VI glioma cell viability, MIPE4.0 library, CellTiter-Glo luminescence, qHTS (AID 1347066; cut-off not given, nearly all actives have AC50 up to about 30 µM;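 further: cells exposed to compound for 48 hours before readout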); conditions: CellTiter-Glo ATP luminescence
[2] = sensitizers of A549 cells to miR-34 induction, primary screen, imaging, A549 dox-inducible miR-34, nuclei and caspase counts (AID 1347080;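 active means compounds whose cell count with miR-34 switched on is under 0.7 times the count with it off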); conditions: A549 miR-34 inducible, Hoechst nuclei count, 48 h
[3] = survival rescue of mitochondrial mutant cells in low glucose, primary screen, MELAS cybrids, Rieske KO mouse fibroblasts, CellTiter-Glo (AID 1508586;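 active means mean z-score across replicates of 1.96 or higher in either the MELAS or the Rieske mutant cell line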;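 further: z relative to plate mean and SD of compound and empty wells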)
[4] = biological target: NAD(+) hydrolase SARM1 (Homo sapiens) (UniProt Q6SZW1); assay: SARM1 TIR NADase inhibitors, cell lysate, NAD-Glo luminescence (AID 1508614;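 active means compound whose remaining NAD level is above about 45 nM, limit read from the data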); conditions: SAM-TIR HEK293T lysate NADase, at 1 µM, stronger effect = higher value
Chain of NAD(+) hydrolase SARM1 (Homo sapiens) (Q6SZW1 whole entry, looked up, the tested form may be a part): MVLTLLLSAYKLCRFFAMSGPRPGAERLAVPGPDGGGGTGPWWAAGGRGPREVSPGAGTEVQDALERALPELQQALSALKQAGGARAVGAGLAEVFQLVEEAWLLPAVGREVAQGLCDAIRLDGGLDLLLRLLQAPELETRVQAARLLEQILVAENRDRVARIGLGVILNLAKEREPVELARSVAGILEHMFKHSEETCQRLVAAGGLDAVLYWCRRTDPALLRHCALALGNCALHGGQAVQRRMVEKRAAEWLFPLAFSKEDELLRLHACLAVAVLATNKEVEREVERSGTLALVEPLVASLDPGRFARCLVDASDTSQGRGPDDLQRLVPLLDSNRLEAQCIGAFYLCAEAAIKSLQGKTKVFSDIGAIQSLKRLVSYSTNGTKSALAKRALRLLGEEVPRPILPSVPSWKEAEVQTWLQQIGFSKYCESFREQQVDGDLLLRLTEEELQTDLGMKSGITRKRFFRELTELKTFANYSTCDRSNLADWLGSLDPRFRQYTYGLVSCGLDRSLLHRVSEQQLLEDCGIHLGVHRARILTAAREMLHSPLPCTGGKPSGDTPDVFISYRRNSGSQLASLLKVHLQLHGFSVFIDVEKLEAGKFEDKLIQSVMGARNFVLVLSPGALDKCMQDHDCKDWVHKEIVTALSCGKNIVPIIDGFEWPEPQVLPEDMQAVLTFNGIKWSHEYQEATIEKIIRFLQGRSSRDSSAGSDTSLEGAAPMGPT

[5] = biological target: Mitogen-activated protein kinase 7 (Homo sapiens) (UniProt Q13164); assay: ERK5 transactivation activators in reporter cells, primary screen, cell-based, HTS (AID 1508626;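 active means luciferase signal above three times the same-plate solvent-only control wells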;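 further: luciferase driven by Gal4-ERK5 fusion binding five Gal4 sites before minimal TATA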); conditions: HeLa Gal4-ERK5 transactivation, 18 h, at 5 µM, stronger effect = higher value
Chain of Mitogen-activated protein kinase 7 (Homo sapiens) (Q13164 whole entry, looked up, the tested form may be a part): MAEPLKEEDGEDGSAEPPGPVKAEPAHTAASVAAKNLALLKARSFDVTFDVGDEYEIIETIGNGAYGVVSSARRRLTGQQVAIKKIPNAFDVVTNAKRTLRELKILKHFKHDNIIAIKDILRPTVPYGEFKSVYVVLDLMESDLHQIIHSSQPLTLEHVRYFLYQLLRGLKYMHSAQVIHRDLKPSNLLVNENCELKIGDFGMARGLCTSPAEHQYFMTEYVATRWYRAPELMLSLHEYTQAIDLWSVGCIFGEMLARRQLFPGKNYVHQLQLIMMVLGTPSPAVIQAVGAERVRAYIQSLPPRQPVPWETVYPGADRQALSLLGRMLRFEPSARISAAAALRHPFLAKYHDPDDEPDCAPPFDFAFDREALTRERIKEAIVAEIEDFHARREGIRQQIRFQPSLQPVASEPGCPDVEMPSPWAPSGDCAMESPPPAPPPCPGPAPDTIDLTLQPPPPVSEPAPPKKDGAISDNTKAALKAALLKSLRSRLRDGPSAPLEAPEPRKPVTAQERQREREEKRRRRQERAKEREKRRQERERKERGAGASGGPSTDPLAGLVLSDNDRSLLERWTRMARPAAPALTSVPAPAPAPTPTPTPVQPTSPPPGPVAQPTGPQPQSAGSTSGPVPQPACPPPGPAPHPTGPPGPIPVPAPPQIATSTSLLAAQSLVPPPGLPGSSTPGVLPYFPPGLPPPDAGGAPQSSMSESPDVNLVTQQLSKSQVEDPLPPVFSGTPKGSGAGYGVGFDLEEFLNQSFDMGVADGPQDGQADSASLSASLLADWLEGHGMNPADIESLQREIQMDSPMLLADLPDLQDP

[6] = viability rescue of complex I mutant cybrids, primary screen, cell-based, galactose medium, ATP luminescence (AID 1645843;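 active means z-score of at least 1.8 in each of two replicates, scored against plate mean and spread of sample wells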;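 further: positive z means more ATP and so rescue of galactose-driven cybrid death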); conditions: complex I mutant cybrid cells, 72 h, stronger effect = higher value
[7] = LFS_MB_P medulloblastoma growth inhibition, cell-based, chromothripsis tumors, cisplatin or BGB combos (AID 1671449); conditions: LFS_MB_P medulloblastoma cells;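 further: cells exposed for 96 hours; 0% = vehicle DMSO and 100% = killing by high DMSO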
[8] = HDN33 neuroblastoma growth inhibition, cell-based, chromothripsis tumors, cisplatin or BGB combos (AID 1671450); conditions: HDN33 neuroblastoma cells, stronger effect = higher value;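 further: cells exposed to compound for four days; 0% = vehicle DMSO and 100% = cell killing by high DMSO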
[9] = ICB984 medulloblastoma cell growth inhibition, synergistic combos for chromothripsis tumors, cisplatin or BGB combos (AID 1671451; call rule not given here;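 further: cells exposed for 96 hours before readout; 0% = vehicle DMSO and 100% = killing by high DMSO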); conditions: ICB984 medulloblastoma cells, drug combinations, stronger effect = higher value
[10] = LFS_MB_1R medulloblastoma cell growth inhibition, synergistic combos for chromothripsis tumors, cisplatin or BGB combos (AID 1671452); conditions: LFS_MB_1R medulloblastoma cells, stronger effect = higher value;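 further: cells exposed for 96 hours before readout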
[11] = HTB85 osteosarcoma cell growth inhibition, synergistic combos for chromothripsis tumors, BGB or cisplatin IC20 combos (AID 1671453); conditions: HTB85 osteosarcoma cells, drug combinations, stronger effect = higher value;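 further: cells exposed for 96 hours before readout; 0% = vehicle DMSO and 100% = high DMSO killing control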
[12] = CRL2098 osteosarcoma cell growth inhibition, synergistic combos for chromothripsis tumors, BGB or cisplatin IC20 combos (AID 1671454); conditions: CRL2098 osteosarcoma cells, drug combinations, stronger effect = higher value;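 further: cells exposed for 96 h before readout; 0% = vehicle DMSO and 100% = killing by high DMSO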
[13] = HD-MB03 medulloblastoma cell growth inhibition, synergistic combos for chromothripsis tumors, BGB or cisplatin IC20 combos (AID 1671455; in the data active means inhibition above about 83%;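 further: 0% = vehicle DMSO and 100% = high DMSO as cytotoxic control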); conditions: HD-MB03 medulloblastoma cells, stronger effect = higher value
[14] = phospholipid biosynthesis inhibitors in animal cells, primary screen, cell-based, LOPAC library, screen 4 (AID 1347384; call rule not given here); conditions: phospholipid biosynthesis inhibition screen, at 10 µM
[15] = stronger effect = lower value, cell number ratio, induced over uninduced
[16] = measured here: relative caspase fold change +Dox/-Dox
[17] = measured here: total cells with miR-34 induction, stronger effect = lower value
[18] = measured here: total cells without miR-34 induction
[19] = MELAS cybrid survival, CellTiter-Glo 48 h, stronger effect = higher value
[20] = Rieske KO mouse fibroblast survival, CellTiter-Glo 72 h
[21] = measured here: combination with BGB IC40, at 0.05 µM

For CCn1cc(C(=O)O)c(=O)c2cc(F)c(N3CCNCC3)nc21, the outcome [1] was “inactive”, the fold change [2, 15] was 0.955 (inactive) and 0.936 (inactive) and 0.839 (inactive) and the fold change [2, 16] was 0.759 and 2.37 and 1.38. The cell count [2, 17] was 8750 and 11500 and 9060, the cell count [2, 18] was 9160 and 12300 and 10800 and the z-score [3, 19] was -0.278 (inactive) and 0.526 (inactive) and -0.113 (inactive). The z-score [3, 20] was 0.647 and 0.794 and 0.23, the remaining NAD [4] was 10 nM (inactive) and the luciferase signal [5] was 40 AU (inactive). The z-score [6] was -0.075 (inactive), the inhibition ([7]; at 0.5 µM, stronger effect = higher value) was 95.5% (active) and -29.1% (inactive) and the inhibition ([7]; measured here: combination with BGB IC20, at 0.005 µM) was -19.8% and -22.4%. For the same compound, the inhibition ([7]; measured here: combination with BGB IC40, at 0.005 µM) was -56.7% and 0.955%, the inhibition [7, 21] was -47.1% and -2.69% and the inhibition ([7]; measured here: combination with cisplatin, at 0.5 µM, stronger effect = higher value) was 108% and -48.6%. The inhibition ([7]; measured here: combination with cisplatin, at 5 µM, stronger effect = higher value) was -38.7% and -12%, the inhibition ([8]; BGB combo, at 5 µM) was -53.5% and -12.2% and the inhibition ([8]; at 0.5 µM) was -20.8% (inactive) and 3.72% (inactive). The inhibition ([8]; cisplatin combo, at 5 µM) was -17.5% and -19.5%, the inhibition ([8]; measured here: with BGB IC20 combination, at 0.5 µM) was -36.2% and -5.94% and the inhibition ([8]; measured here: with cisplatin IC20 combination, at 0.5 µM) was 4.58% and 5.43%. For the same compound, the inhibition ([8]; single agent, at 5 µM) was -41.7% and 2.78%, the inhibition ([9]; BGB IC20 combo, at 0.005 µM) was -24.2% and -17.5% and the inhibition ([9]; BGB IC40 combo, at 0.005 µM) was -20.3% and -26.8%. The inhibition ([9]; BGB IC40 combo, at 0.05 µM) was -25.4% and -9.4%, the inhibition ([9]; at 0.5 µM) was -21.1% (inactive) and -10.7% (inactive) and the inhibition ([9]; cisplatin combo, at 0.05 µM) was -31.9% and -9.4%. The inhibition ([9]; cisplatin combo, at 0.5 µM) was -30.1% and -9.09%, the inhibition ([9]; cisplatin combo, at 5 µM) was -14.7% and -13.9% and the inhibition ([9]; measured here: 5 uM single agent, at 5 µM) was -13.9% and -18.7%. The inhibition ([10]; at 0.5 µM) was -40% (inactive) and 2.92% (inactive), the inhibition [10, 21] was -27.4% and 5.91% and the inhibition ([10]; measured here: combination with cisplatin, at 0.5 µM) was -80.9% and -14.1%. The inhibition ([10]; measured here: combination with cisplatin, at 5 µM) was -47.5% and -13.9%, the inhibition ([11]; at 0.5 µM) was -12.7% (inactive) and -3.77% (inactive) and the inhibition ([11]; measured here: with BGB IC20, at 0.5 µM) was 1.15% and -26.8%. For the same compound, the inhibition ([11]; measured here: with BGB IC20, at 5 µM) was -15.3% and -6.32%, the inhibition ([11]; measured here: with cisplatin IC20, at 0.5 µM) was -12.7% and 12.5% and the inhibition ([11]; measured here: with cisplatin IC20, at 5 µM) was -14.2% and -4.27%. The inhibition ([11]; single agent, at 5 µM) was 1.99% and -0.637%, the inhibition ([12]; at 0.5 µM) was -80.2% (inactive) and -23.4% (inactive) and the inhibition ([12]; measured here: combination with BGB at IC20, at 0.5 µM) was -85.1% and -50.3%. For the same compound, the inhibition ([12]; measured here: combination with cisplatin at IC20, at 0.5 µM) was -99.8% and 10.9%, the inhibition ([13]; at 0.5 µM) was -13.7% (inactive) and -3.13% (inactive) and the inhibition ([13]; measured here: combo with BGB at IC20, at 0.5 µM) was -9.56% and -6.49%. For the same compound, the inhibition ([13]; measured here: combo with cisplatin at IC20, at 0.5 µM) was -20.1% and 4.15%.
For Nc1ccn([C@H]2CC[C@@H](CO)O2)c(=O)n1, the outcome [1] was “inactive”, the fold change [2, 15] was 1 (inactive) and 0.95 (inactive) and 0.852 (inactive) and the fold change [2, 16] was 0.845 and 0.908 and 1.17. The cell count [2, 17] was 9380 and 8950 and 8540, the cell count [2, 18] was 9340 and 9420 and 10000 and the outcome [14] was “inactive”. For the same compound, the z-score [3, 19] was -0.041 (inactive) and 0.441 (inactive), the z-score [3, 20] was -0.157 and -0.525 and the remaining NAD [4] was 10 nM (inactive). For the same compound, the z-score [6] was 0.025 (inactive) and 0.685 (inactive).
